G9a inh – inhibitors of human histone lysine methyltransferase G9a | G9a H3K9 monomethylation, AlphaScreen, 2 h | Q96KQ7 | hit rate 8.8% among 350,000 | Potency, µM (series often up to 102 µM), for the others: at the highest dose activity, negative = inhibition, hits mostly inhibitors; also: potency is read from the fitted curve at half-maximal effect; % is scaled to controls: 0 for no effect and ±100 for the full control effect; nearly all actives have a fitted effect of over 75% in size
Target sequence (Q96KQ7 913-1193 limits assumed): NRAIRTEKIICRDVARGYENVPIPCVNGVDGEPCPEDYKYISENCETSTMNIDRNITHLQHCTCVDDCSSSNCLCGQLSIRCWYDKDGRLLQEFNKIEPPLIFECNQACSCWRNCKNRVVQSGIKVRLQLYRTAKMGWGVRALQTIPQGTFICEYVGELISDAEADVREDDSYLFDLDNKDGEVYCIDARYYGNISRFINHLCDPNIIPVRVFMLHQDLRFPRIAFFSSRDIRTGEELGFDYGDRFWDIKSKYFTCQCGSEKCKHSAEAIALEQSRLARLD
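Readings reflect AlphaScreen signal from monomethyl-H3K9 antibody detection. HMT at 20 nM; substrate b-H3K9 500 nM; cofactor SAM 20 uM; 2 h RT reaction; compounds tested as titrations in qHTS with 15 min preincubation.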
BAZ2B block – BAZ2B (human) inhibition. Q9UIF8. AlphaScreen BAZ2B-H3K14Ac peptide displacement. Potency, µM (doses to about 114 µM), for inactives: at the top dose activity change, negative = inhibition, most hits filed as inhibitors. hit rate 4.4% among 360,000; also: potency is read from the fitted curve at half-maximal effect; % is scaled to controls: 0 for no effect and ±100 for the full control effect; nearly all actives have a fitted effect of over 60% in size
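Multi-concentration screen (max 110 uM) measuring displacement of acetylated histone H3 peptide from BAZ2B by AlphaScreen, using 50 nM protein, 50 nM peptide and 10 ug/mL streptavidin donor plus Ni-chelate acceptor beads.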
PI5P4Ka inh – blocks human PI5P4K alpha kinase activity; PI5P4Kalpha enzyme, ADP-Glo luminescence, 60 min; active compounds read low; max response, %; hit rate 1.2% among 330,000; AID 652105; active = max response of -50% or lower; inconclusive = between -30% and -50%; inactive = -30% or higher; also: value at the top dose of about 77 µM; % is scaled to controls: 0 for no effect and ±100 for the full control effect
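qHTS, 1536-well: enzyme/substrate mix, compound by pin tool, 5 microM ATP final; RT 60 min; ADP-Glo reagents 1 (45 min) then 2 (30 min); luminescence.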
PLK1 PBD block – PLK1 (human) polo-box domain binding inhibition; Plk1 PBD binding of FITC phosphopeptide, fluorescence polarization; Potency, µM, for inactives: max response, negative = inhibition, most hits filed as inhibitors; hit rate 2.8% among 360,000; AID 720504; also: potency is read from the fitted curve at half-maximal effect; series mostly up to about 57 µM; % is scaled to controls: 0 for no effect and ±100 for the full control effect; nearly all actives have a fitted effect of over 65% in size
JMJD2A Tudor – inhibitors of human JMJD2A Tudor domain; hit rate 4.4% among 390,000; AlphaScreen JMJD2A-Tudor / H3K4me3 peptide binding; O75164; Potency, µM (top dose mostly 114 µM), for inactives: at the top dose activity change, negative = inhibition, actives largely listed as inhibitors; AID 504339; also: potency is read from the fitted curve at half-maximal effect; % is scaled to controls: 0 for no effect and ±100 for the full control effect; nearly all actives have a fitted effect of over 50% in size
HP1b binding inh – inhibitors of HP1-beta chromodomain binding to methylated histone tails; hit rate 0.56% among 390,000; P83916; AID 540317; Potency, µM (titrated, usually from 114 µM), inactives show at the top dose activity change, negative = inhibition, actives largely listed as inhibitors; AlphaScreen HP1-beta / biotin-H3K9me3 peptide binding; also: potency is read from the fitted curve at half-maximal effect; nearly all actives have a fitted effect of over 70% in size
Target sequence (P83916 whole entry, looked up): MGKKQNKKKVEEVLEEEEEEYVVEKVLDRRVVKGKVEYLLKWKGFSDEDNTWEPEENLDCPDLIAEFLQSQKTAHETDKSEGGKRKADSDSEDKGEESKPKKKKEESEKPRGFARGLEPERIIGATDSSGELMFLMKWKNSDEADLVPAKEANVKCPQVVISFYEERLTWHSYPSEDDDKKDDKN
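HP1-beta protein (50 nM final) preincubated 30 min at room temperature with biotinylated H3(1-18)K9me3 peptide (50 nM) in PBS pH 7.4, 0.01% Tween-20, then compound added for 30 min. AlphaScreen streptavidin donor/nickel chelate acceptor beads (10 ug/mL final), 30 min dark, luminescence read.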
Numbers without * were called inactive; ? = inconclusive; . = no result shown; ! = a repeat was not active; [ ] = remark or other dose. An excerpt weighted towards active compounds, which were near 12% of everything screened. Unless noted, calls follow the shape of the dose curve; as a rule, active = well fitted curve in the direction sought with a large enough effect; inconclusive = small, poorly fitted or top-dose-only effect, or another doubt; inactive = no such curve, though single readings can be large; an effect the other way counts as inactive or inconclusive.

SMILES	G9a inh	BAZ2B block	PI5P4Ka inh	PLK1 PBD block	JMJD2A Tudor	HP1b binding inh
Cc1[nH]n(-c2ccccc2)c(=O)c1CCO	.	2%	7	-14%	4%	36%
O=C(OCC(=O)N1CCN(c2ccccc2)CC1)c1nc(Cl)ccc1Cl	8%	3%	-12	-3%	-12%	21%
O=C(COC(=O)c1ccccc1)NCc1ccco1	-5%[59 µM]	50µM*	?	-22%	?	-12%
COc1ccc(CNc2ccc(C)cc2)cc1Br	?	50µM*	3	-7%	-36%[57.1 µM]	?
Cc1ccc(C)c(OCCCC(=O)N2CCOCC2)c1	45µM*	1%	1	?	?	4%
COc1ccccc1CNC(=O)c1ccc2c(c1)nc(C)n2-c1cccc(C)c1	-16%[59 µM]	-35%	.	.	-29%	-15%
CCOC(=O)C1(C)CCCN1C(=O)c1ccccc1F (stereo unspecified)	.	.	-1	3%	.	.
COc1ccccc1Nc1nnc(SCc2nnc(-c3cc(OC)c(OC)c(OC)c3)o2)s1	14µM*	-28%	-7	-16%	?	6%
Cc1cccc(N2CCN(S(=O)(=O)c3cn(C)c(C)n3)CC2)c1C	6%[59 µM]	-8%	.	.	-17%	5%[57 µM]
CCOP(=O)(Nc1cccc2oc(=O)c3ccccc3c12)OCC	.	.	61	-6%	-6%	25%
O=C1c2ccccc2C(=O)c2[nH]c(=O)[nH]c21	?	-36%	-69*	-10%	-34%	0%
NCCC(=O)N1c2ccccc2Sc2ccc(Cl)cc21	8%	-23%	10	-5%	-13%	35%
COc1ccc(C(C)NC(=O)CN(c2cc(OC)ccc2OC)S(=O)(=O)c2ccccc2)cc1 (stereo unspecified)	?	-19%	.	.	-20%	0%
CSc1ncccc1C(=O)OCC(=O)c1cc(C)n(CC2CCCO2)c1C (stereo unspecified)	?	-29%	0	-2%	?	?
CCC(=O)Nc1ccc2c(c1)ncn2C	-41%	-32%	2	-2%	-11%	25%
COC(=O)[C@@H]1[C@H]2C[C@H]3c4[nH]c5ccccc5c4CCN3C[C@@H]2CC[C@@H]1O	21µM*!	4%	-3	-6%	?	32%
Nc1ccc2c(O)cc(S(=O)(=O)O)cc2c1	.	.	-58*	-27%	45µM*	?
COc1ccc(-c2cc(=O)oc3cc(OC(C)C(=O)NC(Cc4c[nH]c5ccc(O)cc45)C(=O)O)ccc23)cc1 (stereo unspecified)	50µM*	50µM*	11	3%	-27%	0%
Cc1c(C)n(CCc2ccccc2)c2ncnc(NCCO)c12	-31%[2.33 µM]	?	0	3%	-32%	-22%
COc1ccc(Cl)cc1C(=O)C1CCCN(Cc2cnc(N3CCOCC3)s2)C1 (stereo unspecified)	-25%	-31%	-14	13µM*	14µM*	?
COc1ccc(-c2cnc(C)o2)cc1S(=O)(=O)Nc1ccc(C)c(N(C)C)c1	?	50µM*	.	.	?	23%
Cc1cc(=O)oc(C)c1C(=O)O	-36%[12.7 µM]	-19%	.	-6%	-28%	6%
O=C(CNS(=O)(=O)c1ccc2ccccc2c1)OCc1nnc(-c2ccccc2)o1	22µM*	-2%	-2	-14%	-10%	21%
NC(=O)C(=O)NN=C1C2CC3CC(C2)CC1C3	45µM*	-35%	0	-3%	?	1%
O=C(Nc1cc(S(=O)(=O)N2CCOCC2)ccc1N1CCCC1)C1CC1	40µM*	-21%	-1	?	-4%	19%
SMILES	G9a inh	BAZ2B block	PI5P4Ka inh	PLK1 PBD block	JMJD2A Tudor	HP1b binding inh
COc1ccc(OC)c(N(CC(=O)NCCSc2ccccc2)S(C)(=O)=O)c1	12%	6%	.	-8%	-10%	19%
Cc1ccc(NC(=O)c2ccc3ncsc3c2)cc1S(=O)(=O)N(C)C	?	56µM*	.	.	.	.
COc1ccc(-n2nc3cc(N)c(Br)cc3n2)cc1	17%[0.501 µM]	-3%	6	-14%	-17%	-2%
CN1CCN(C(=O)c2cc(Br)cn2C)CC1	-21%	-11%	-4	3%	1%	12%
CN(C)Cc1cc(C(C)(C)C)cc(C(C)(C)C)c1O	7%[12.7 µM]	-1%	1	-2%	-11%[11.4 µM]	55%
O=C(COC(=O)/C=C/c1ccc(Cl)cc1Cl)Nc1cccc(S(=O)(=O)NC2=NCCC2)c1	.	.	-75*	2%	.	.
C=CCc1ccc(OCCOCCOc2cccc3ccc(C)nc23)c(OC)c1	3.5µM*	28µM*	.	-6%	1.1µM*	16µM*
Cn1ncc([N+](=O)[O-])c1C(=O)Nc1ccccc1C(=O)O	11%[0.501 µM]	-6%	-52*	-6%	-35%	32%
CC1CCN(CCCCOc2ccc([N+](=O)[O-])cc2)CC1	11µM*	-33%	1	-4%	79µM*	5%
O=C(O)c1cc(-c2ccc(C(F)(F)F)cc2)nc2n[nH]c(-c3ccccc3)c12	-15%[59 µM]	-26%	.	.	-15%	38%
Cc1ccc(C(=O)NC(=S)Nc2ccc(N3CCOCC3)cc2)c(C)c1	.	22µM*	-2	-11%	?	?
CCCn1c(=N)c(C(=O)NCc2cccnc2)cc2c(=O)n3cc(C)ccc3nc21	5%[59 µM]	-1%	.	.	5%	53%
CCC(=O)Nc1nnc(Sc2ccc(N(C)C)cc2)s1	?	-29%	2	-19%	-32%	9%
O=c1cc(SCc2ccc(Cl)cc2Cl)nc[nH]1	.	.	-2	-8%	-9%	25%
CC(C)(CNC(=O)CNC(=O)c1ccc(Cl)cc1Cl)N1CCOCC1	-24%	8%	-5	-9%	-21%	0%
CCS(=O)(=O)NCc1ccc2c(c1)cc(C)n2C	-16%[59 µM]	-35%	-2	-4%	-35%	8%
O=C1C(O)=C(O)C(=O)c2ccccc21	.	.	-6	-16%	56µM*	?
CC1(C)N([O-])C2=C(c3ccccc3C2=O)[N+](=O)C1(C)C	79µM*	13%	4	11µM*	-8%	-2%
CCCCCc1cc(=O)oc2c(C(CCN3CCCC3)c3ccc(N(C)C)cc3)c(OC)cc(OC)c12 (stereo unspecified)	?	8.9µM*	0	1%	11µM*	?
Cc1ccc(C2c3cccn3CCN2S(=O)(=O)c2ccc([N+](=O)[O-])cc2)cc1 (stereo unspecified)	14µM*	7.1µM*	.	.	?	?
N#CCCN(C(=O)COC(=O)CCc1ccccc1)c1ccccc1	12%	-14%	4	-2%	0%	23%[57 µM]
O=C(Nc1ccc(N2CCCCC2)cc1)c1ccc(F)cc1F	.	-6%	-10	-8%	-16%	7%

High-throughput results as filed in PubChem.
